Laboratory results published in PubChem BioAssay AID623994 (NMMLSC, 2012).
Entries with a potency or affinity are not part of this list. The source made the active and inactive calls.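 Rule for the calls: active = compounds whose fitted concentration for half the maximal dye retention is below 100 µM; inactive = the rest.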

Biological target: Multidrug resistance protein CDR2 (Candida albicans (strain SC5314 / ATCC MYA-2876)) (UniProt P78595)
Experiment: blockers of Nile Red efflux by Candida CDR2 – S. cerevisiae AD1-8u, singleplex, Cherry Pick2 set, dose response (AID 623994)

Multidrug resistance protein CDR2 (Candida albicans (strain SC5314 / ATCC MYA-2876)), sequence (P78595 whole entry, looked up): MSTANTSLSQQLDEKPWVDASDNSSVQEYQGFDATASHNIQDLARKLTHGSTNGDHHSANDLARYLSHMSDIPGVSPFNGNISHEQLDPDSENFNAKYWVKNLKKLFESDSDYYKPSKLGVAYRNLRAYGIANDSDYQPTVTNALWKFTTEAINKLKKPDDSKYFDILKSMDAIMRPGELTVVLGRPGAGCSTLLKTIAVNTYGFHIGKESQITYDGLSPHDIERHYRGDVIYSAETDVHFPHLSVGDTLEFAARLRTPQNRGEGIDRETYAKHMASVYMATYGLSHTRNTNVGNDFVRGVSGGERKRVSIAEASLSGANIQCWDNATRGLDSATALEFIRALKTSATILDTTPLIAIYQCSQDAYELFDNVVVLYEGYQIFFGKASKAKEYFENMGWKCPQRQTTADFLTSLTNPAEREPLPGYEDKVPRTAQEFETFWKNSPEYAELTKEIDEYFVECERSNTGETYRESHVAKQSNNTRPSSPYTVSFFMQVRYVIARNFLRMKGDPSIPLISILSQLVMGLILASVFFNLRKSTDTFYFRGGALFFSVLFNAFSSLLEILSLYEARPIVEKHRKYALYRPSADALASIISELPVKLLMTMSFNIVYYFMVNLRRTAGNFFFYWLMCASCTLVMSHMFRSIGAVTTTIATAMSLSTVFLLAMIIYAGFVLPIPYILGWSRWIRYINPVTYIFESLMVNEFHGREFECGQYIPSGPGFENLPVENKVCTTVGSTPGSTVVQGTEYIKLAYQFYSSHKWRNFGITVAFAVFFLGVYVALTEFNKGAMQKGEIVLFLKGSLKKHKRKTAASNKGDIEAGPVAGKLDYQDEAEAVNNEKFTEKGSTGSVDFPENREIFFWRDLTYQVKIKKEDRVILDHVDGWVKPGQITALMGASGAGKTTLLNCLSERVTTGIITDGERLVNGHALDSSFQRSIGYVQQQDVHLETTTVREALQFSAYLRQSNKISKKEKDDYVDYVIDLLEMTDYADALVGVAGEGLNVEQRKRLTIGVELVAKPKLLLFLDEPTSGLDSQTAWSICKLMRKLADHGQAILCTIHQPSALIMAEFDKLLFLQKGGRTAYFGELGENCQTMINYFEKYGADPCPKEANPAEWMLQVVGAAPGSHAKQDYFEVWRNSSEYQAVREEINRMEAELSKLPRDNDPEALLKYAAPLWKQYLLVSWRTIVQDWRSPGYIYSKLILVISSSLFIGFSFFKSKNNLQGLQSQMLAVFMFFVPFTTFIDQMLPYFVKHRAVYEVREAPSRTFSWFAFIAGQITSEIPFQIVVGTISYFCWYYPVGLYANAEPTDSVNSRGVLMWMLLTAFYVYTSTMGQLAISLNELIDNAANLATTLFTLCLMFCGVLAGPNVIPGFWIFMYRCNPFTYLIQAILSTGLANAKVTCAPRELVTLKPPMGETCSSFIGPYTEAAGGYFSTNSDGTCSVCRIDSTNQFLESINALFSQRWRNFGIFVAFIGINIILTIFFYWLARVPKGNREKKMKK

| Structure (SMILES) | outcome |
| --- | --- |
| COc1ccc(N2CCN(C(=O)C3CCCN(c4ncnc5c4nc4n5CCCCC4)C3)CC2)cc1 (stereo unspecified) | inactive |
| CCO[C@@H]1OC(C(=O)Nc2ccccc2)=C[C@H](c2ccccc2)[C@H]1CCCO | inactive |
| COc1cccc(N2CCN(C(=O)C3CCCN(c4ncnc5c4nc4n5CCCCC4)C3)CC2)c1 (stereo unspecified) | inactive |
| C[C@@]12C(=O)Nc3ccc(Cl)cc3C(=O)N1[C@H]1c3cc(Cl)ccc3OC[C@@H]1[C@@H]2c1ccccc1 | inactive |
| COc1ccc2c(c1)OC[C@H]1[C@H]2N2C(=O)c3ccc(C)cc3NC(=O)[C@@]2(C)[C@H]1c1ccccc1 | inactive |
| O=C(c1ccoc1)N1CCC2(CC1)Oc1ccc(F)cc1C(=O)C21CC(c2ccccc2)=NO1 (stereo unspecified) | inactive |
| O=C(Nc1ccccc1)C1=C[C@@H](c2ccc(C(F)(F)F)cc2)C[C@@H](OCCCCO)O1 | inactive |
| CC(C)C(=O)N1CCN(c2ccccc2NC(=O)c2ccc3c(c2)OCCO3)CC1 | inactive |
| NS(=O)(=O)c1ccc(N2N=C(c3ccccc3)CC2c2ccc(Br)cc2)cc1 (stereo unspecified) | inactive |
| CCO[C@@H]1OC(C(=O)Nc2ccccc2)=C[C@H](c2ccc(Br)cc2)[C@H]1CCCO | inactive |
| O=C1C(Cc2ccccc2)Nc2ncnc(N3CCN(c4ccccc4)CC3)c2N1Cc1ccccc1 (stereo unspecified) | inactive |
| COc1cc(OC)c2ccc(=O)oc2c1C(CCN1CCCC1)c1ccc(N(C)C)cc1 (stereo unspecified) | inactive |
| Cc1ccc2c(c1)[C@H]1[C@H](CO2)[C@H](c2ccccc2)[C@]2(C)C(=O)Nc3cc(F)c(F)cc3C(=O)N12 | inactive |
| CCCCN1Cc2cc(C(=O)c3cc(OC)ccc3O)cnc2NC1=O | inactive |
| NC1=NC[C@H](Cc2ccc(O)cc2)N1CCc1cc(C(F)(F)F)cc(C(F)(F)F)c1 | inactive |
| O=C(C[n+]1cc(-c2ccc(Cl)cc2)n2c1CCC2)N1c2ccccc2Sc2ccccc21 | inactive |
| Cc1cccc(C2CC(c3ccccc3)=NN2c2ccc(S(N)(=O)=O)cc2)c1 (stereo unspecified) | inactive |
| COc1ccc(CCOC(=O)c2ccc(N)c([N+](=O)[O-])c2)cc1 | inactive |
| Cc1cccc2sc(N(CCCN(C)C)C(=O)c3ccc(Cl)s3)nc12 | inactive |
| CCCCN1Cc2cc(C(=O)c3cc(F)ccc3O)cnc2NC1=O | inactive |
| COc1ccc(O)c(C(=O)c2cnc3c(c2)CN(C)C(=O)N3)c1 | inactive |

| Structure (SMILES) | outcome |
| --- | --- |
| NS(=O)(=O)c1ccc(N2N=C(c3ccccc3)CC2c2ccc(F)cc2)cc1 (stereo unspecified) | inactive |
| CC(C)C(=O)N1CCC2(CC1)Oc1ccc(F)cc1C(=O)C21CC(c2ccc(Cl)cc2)=NO1 (stereo unspecified) | inactive |
| Cc1ccc(N2CCN(C(=O)C3CCCN(c4ncnc5c4nc4n5CCCCC4)C3)CC2)c(C)c1 (stereo unspecified) | inactive |
| O=C(C1CCCN(c2ncnc3c2nc2n3CCCCC2)C1)N1CCN(c2cccc(Cl)c2)CC1 (stereo unspecified) | inactive |
| N#CC(C(=O)NCc1ccccc1)c1nc2ccccc2nc1N1CCCC1 (stereo unspecified) | inactive |
| Cc1ccc(CN2C(=O)C(CC(C)C)Nc3ncnc(N4CCN(c5ccccc5)CC4)c32)cc1 (stereo unspecified) | inactive |
| O=C(C1CCCN(c2ncnc3c2nc2n3CCCCC2)C1)N1CCN(c2ccccc2F)CC1 (stereo unspecified) | inactive |
| COc1cc(OC)c2c(-c3ccccc3)cc(=O)oc2c1C(CCN1CCCC(C)C1)c1ccc(N(C)C)cc1 (stereo unspecified) | inactive |
| CC(C)C(=O)N1CCC2(CC1)Oc1ccc(F)cc1C(=O)C21CC(c2ccccc2)=NO1 (stereo unspecified) | inactive |
| CCC(Cc1ccccc1)OC(=O)c1ccccc1C(=O)O (stereo unspecified) | inactive |
| CCCCCCCCCC[N+](C)(C)CC/C=C1/c2ccccc2Sc2ccc(Cl)cc21 | inactive |
| CN1Cc2cc(C(=O)c3ccccc3O)cnc2NC1=O | inactive |
| COc1cccc(-c2sc3ccc(OC)cc3c2-c2ccc(OCCN3CCOCC3)cc2)c1 | inactive |
| Cc1ccc(O)c(C(=O)c2cnc3c(c2)CN(C)C(=O)N3)c1 | inactive |
| O=C(c1ccoc1)N1CCC2(CC1)Oc1ccc(F)cc1C(=O)C21CC(c2ccc(Cl)cc2)=NO1 (stereo unspecified) | inactive |
| NS(=O)(=O)c1ccc(N2N=C(c3ccccc3)CC2c2cccc(Br)c2)cc1 (stereo unspecified) | inactive |
| CC(C)C(=O)N1CCC2(CC1)Oc1ccc(Cl)cc1C(=O)C21CC(c2ccc(Cl)cc2)=NO1 (stereo unspecified) | inactive |
| CCOc1cccc2sc(NC(=O)c3ccc(Br)s3)nc12 | inactive |
| COc1ccc(C2CC(c3cccc(OC)c3)=NN2c2ccc(S(N)(=O)=O)cc2)cc1 (stereo unspecified) | inactive |
| COc1ccc(C(=O)NC2CC(C)(C)Cc3c2cnn3-c2ccccc2)c(OC)c1 (stereo unspecified) | inactive |
